# In paper PMC5540273 (PLoS ONE, 2017):
# Read-outs that look alike come from different tables or passages of the source.
# Experiments:
# [1] = test system: LCK; conditions: concentration: 1 μM, replicates: in singlicate; n = 1
# [2] = test system: LIMK1; conditions: concentration: 1 μM, replicates: in singlicate; n = 1
# [3] = test system: LIMK2; conditions: concentration: 1 μM, replicates: in singlicate; n = 1
# [4] = test system: T1, LKB1; conditions: concentration: 1 μM, replicates: in singlicate; n = 1
# T1 construct: gene STK11
# [5] = test system: T2, LOK; conditions: concentration: 1 μM, replicates: in singlicate; n = 1
# T2 construct: gene STK10
# [6] = test system: LRRK2; conditions: concentration: 1 μM, replicates: in singlicate; n = 1
# [7] = test system: LTK; conditions: n = 1
# [8] = test system: LYN; conditions: concentration: 1 μM, replicates: in singlicate; n = 1
# [9] = test system: T3, LZK; conditions: concentration: 1 μM, replicates: in singlicate; n = 1
# T3 construct: gene MAP3K13
# [10] = test system: MAK; conditions: concentration: 1 μM, replicates: in singlicate; n = 1
# [11] = test system: MAP3K15; conditions: concentration: 1 μM, replicates: in singlicate; n = 1
# [12] = test system: MAP3K1; conditions: concentration: 1 μM, replicates: in singlicate; n = 1
# [13] = test system: MAP3K2; conditions: concentration: 1 μM, replicates: in singlicate; n = 1
# [14] = test system: MAP3K3; conditions: concentration: 1 μM, replicates: in singlicate; n = 1
# [15] = test system: MAP3K4; conditions: concentration: 1 μM, replicates: in singlicate; n = 1
# [16] = test system: MAP4K2; conditions: concentration: 1 μM, replicates: in singlicate; n = 1
# [17] = test system: MAP4K3; conditions: concentration: 1 μM, replicates: in singlicate; n = 1
# [18] = test system: MAP4K4; conditions: concentration: 1 μM, replicates: in singlicate; n = 1
# [19] = test system: MAP4K5; conditions: concentration: 1 μM, replicates: in singlicate; n = 1
# [20] = test system: MAPKAPK2; conditions: concentration: 1 μM, replicates: in singlicate; n = 1
# [21] = concentration: 1 μM, replicates: in singlicate
# 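Further: KINOMEscan kinase panel screen.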
structure (smiles),measurement,setting,value
NCCC(NC(=O)c1cc(Br)c(-c2ccnc3[nH]ccc23)s1)c1ccccc1.O=C(O)C(F)(F)F.O=C(O)C(F)(F)F (centres unmarked) [GSK1307810],%Inh,[1],12%
same,%Inh,[2],12%
same,%Inh,[3],30%
same,%Inh,[4],29%
same,%Inh,[5],0%
same,%Inh,[6],14%
same,%Inh,[7]; [21],0%
same,%Inh,[8],7%
same,%Inh,[9],30%
same,%Inh,[10],30%
same,%Inh,[11],65%
same,%Inh,[12],16%
same,%Inh,[13],38%
same,%Inh,[14],2%
same,%Inh,[15],0%
same,%Inh,[16],23%
same,%Inh,[17],15%
same,%Inh,[18],45%
same,%Inh,[19],0%
same,%Inh,[20],0%
Cc1ccc(NC(=O)c2ccc(Cl)c(Cl)c2)cc1-c1ccc(C(=O)Nc2ccncc2)cc1 [GSK1398460],%Inh,[1],91.9%
same,%Inh,[2],19%
same,%Inh,[3],0%
same,%Inh,[4],0%
same,%Inh,[5],0%
same,%Inh,[6],0%
same,%Inh,[7]; [21],11%
same,%Inh,[8],83%
same,%Inh,[9],0%
same,%Inh,[10],100%
same,%Inh,[11],0%
same,%Inh,[12],8%
same,%Inh,[13],1%
same,%Inh,[14],0%
same,%Inh,[15],45%
same,%Inh,[16],0%
same,%Inh,[17],0%
same,%Inh,[18],1%
same,%Inh,[19],0%
same,%Inh,[20],15%
COc1cccc(-c2nc(-c3ccccc3)[nH]c2-c2ccncc2)c1 [SB-610250],%Inh,[1],16%
same,%Inh,[2],20%
same,%Inh,[3],0%
same,%Inh,[4],4%
same,%Inh,[5],0%
same,%Inh,[6],14%
same,%Inh,[7]; [21],0%
same,%Inh,[8],0%
same,%Inh,[9],0%
same,%Inh,[10],47%
same,%Inh,[11],0%
same,%Inh,[12],16%
same,%Inh,[13],9%
same,%Inh,[14],0%
same,%Inh,[15],0%
same,%Inh,[16],0%
same,%Inh,[17],0%
same,%Inh,[18],1%
same,%Inh,[19],0%
same,%Inh,[20],17%
Cn1cc(-c2ccc3c(c2)CCN3C(=O)Cc2cc(F)cc(F)c2F)c2c(N)ncnc21 [GSK2634140],%Inh,[1],58%
same,%Inh,[2],0%
same,%Inh,[3],0%
same,%Inh,[4],0%
same,%Inh,[5],91.8%
same,%Inh,[6],0%
same,%Inh,[7]; [21],24%
same,%Inh,[8],0%
same,%Inh,[9],0%
same,%Inh,[10],23%
same,%Inh,[11],7%
same,%Inh,[12],10%
same,%Inh,[13],87%
same,%Inh,[14],50%
same,%Inh,[15],80%
same,%Inh,[16],0%
same,%Inh,[17],78%
same,%Inh,[18],0%
same,%Inh,[19],81%
same,%Inh,[20],7%
Cn1cc(-c2cnc(N)c3c(-c4ccc5c(c4)CCN5C(=O)Cc4ccccc4)csc23)cn1 [GSK2593074],%Inh,[1],93.8%
same,%Inh,[2],49%
same,%Inh,[3],55%
same,%Inh,[4],0%
same,%Inh,[5],98.9%
same,%Inh,[6],3%
same,%Inh,[7]; 1 µM,0%
same,%Inh,[8],65%
same,%Inh,[9],0%
same,%Inh,[10],0%
same,%Inh,[11],35%
same,%Inh,[12],4%
same,%Inh,[13],75%
same,%Inh,[14],64%
same,%Inh,[15],82%
same,%Inh,[16],36%
same,%Inh,[17],97.6%
same,%Inh,[18],0%
same,%Inh,[19],98.8%
same,%Inh,[20],0%
CC(C)c1nc(-c2cccc(NS(=O)(=O)c3c(F)cccc3F)c2)c(-c2ccnc(Nc3ccc(N4CCOCC4)nc3)n2)s1.Cl [GSK1723980],%Inh,[1],99.7%
same,%Inh,[2],100%
same,%Inh,[3],100%
same,%Inh,[4],4%
same,%Inh,[5],99.1%
same,%Inh,[6],18%
same,%Inh,[7]; [21],0%
same,%Inh,[8],97.8%
same,%Inh,[9],52%
same,%Inh,[10],70%
same,%Inh,[11],7%
same,%Inh,[12],13%
same,%Inh,[13],28%
same,%Inh,[14],71%
same,%Inh,[15],28%
same,%Inh,[16],0%
same,%Inh,[17],47%
same,%Inh,[18],0%
same,%Inh,[19],48%
same,%Inh,[20],0%
CCNC(=O)/C=C/c1n[nH]c2cc(Sc3ccccc3C(=O)NC)ccc12,%Inh,[1],11%
same,%Inh,[2],25%
same,%Inh,[3],11%
same,%Inh,[4],0%
same,%Inh,[5],27%
same,%Inh,[6],0%
same,%Inh,[7]; [21],0%
same,%Inh,[8],16%
same,%Inh,[9],14%
same,%Inh,[10],26%
same,%Inh,[11],5%
same,%Inh,[12],38%
same,%Inh,[13],20%
same,%Inh,[14],30%
same,%Inh,[15],3%
same,%Inh,[16],30%
same,%Inh,[17],65%
same,%Inh,[18],39%
same,%Inh,[19],24%
same,%Inh,[20],12%
Nc1ncnc2scc(-c3ccc(NC(=O)Cc4cc(F)ccc4F)cc3)c12.O=C(O)C(F)(F)F [SB-731254-M],%Inh,[1],54%
same,%Inh,[2],55%
same,%Inh,[3],96%
same,%Inh,[4],29%
same,%Inh,[5],81%
same,%Inh,[6],0%
same,%Inh,[7]; [21],71%
same,%Inh,[8],16%
same,%Inh,[9],0%
same,%Inh,[10],20%
same,%Inh,[11],24%
same,%Inh,[12],10%
same,%Inh,[13],82%
same,%Inh,[14],63%
same,%Inh,[15],22%
same,%Inh,[16],16%
same,%Inh,[17],54%
same,%Inh,[18],1%
same,%Inh,[19],70%
same,%Inh,[20],35%
Nc1ncc(-c2cn[nH]c2)c2scc(-c3ccc4c(c3)CCN4C(=O)Cc3ccccc3)c12 [GSK2593067],%Inh,[1],96.5%
same,%Inh,[2],17%
same,%Inh,[3],49%
same,%Inh,[4],2%
same,%Inh,[5],98.6%
same,%Inh,[6],52%
same,%Inh,[7]; [21],67%
same,%Inh,[8],80%
same,%Inh,[9],0%
same,%Inh,[10],10%
same,%Inh,[11],22%
same,%Inh,[12],24%
same,%Inh,[13],91%
same,%Inh,[14],79%
same,%Inh,[15],86%
same,%Inh,[16],87%
same,%Inh,[17],98.9%
same,%Inh,[18],27%
same,%Inh,[19],99.6%
same,%Inh,[20],0%
COc1cccc(C2=C(Nc3cccc(O)c3)C(=O)NC2=O)c1 [SB-390771],%Inh,[1],11%
same,%Inh,[2],9%
same,%Inh,[3],18%
same,%Inh,[4],0%
same,%Inh,[5],0%
same,%Inh,[6],0%
same,%Inh,[7]; [21],6%
same,%Inh,[8],24%
same,%Inh,[9],0%
same,%Inh,[10],25%
same,%Inh,[11],0%
same,%Inh,[12],0%
same,%Inh,[13],12%
same,%Inh,[14],0%
same,%Inh,[15],38%
same,%Inh,[16],8%
same,%Inh,[17],0%
same,%Inh,[18],4%
same,%Inh,[19],0%
same,%Inh,[20],17%
